The structures appear in SMILES notation.

The source of these data is ChEMBL document CHEMBL3433997, “St. Jude Leishmania screening dataset” (2016).

The target in one assay is Solute carrier family 2, facilitated glucose transporter member 1 (Homo sapiens) (UniProt P11166). The assay is described as follows: ST_JUDE_LEISH: Cytotoxicity at 2uM final concentration against transgenic Leishmania Mexicana promastigotes LmGLUT1 that are glucose transport deficient and complemented with the human glucose transporter GLUT1. Activity is measured by DNA content using SYBR green in vitro. It counts as functional.
Chain of Solute carrier family 2, facilitated glucose transporter member 1 (Homo sapiens) (P11166 whole entry): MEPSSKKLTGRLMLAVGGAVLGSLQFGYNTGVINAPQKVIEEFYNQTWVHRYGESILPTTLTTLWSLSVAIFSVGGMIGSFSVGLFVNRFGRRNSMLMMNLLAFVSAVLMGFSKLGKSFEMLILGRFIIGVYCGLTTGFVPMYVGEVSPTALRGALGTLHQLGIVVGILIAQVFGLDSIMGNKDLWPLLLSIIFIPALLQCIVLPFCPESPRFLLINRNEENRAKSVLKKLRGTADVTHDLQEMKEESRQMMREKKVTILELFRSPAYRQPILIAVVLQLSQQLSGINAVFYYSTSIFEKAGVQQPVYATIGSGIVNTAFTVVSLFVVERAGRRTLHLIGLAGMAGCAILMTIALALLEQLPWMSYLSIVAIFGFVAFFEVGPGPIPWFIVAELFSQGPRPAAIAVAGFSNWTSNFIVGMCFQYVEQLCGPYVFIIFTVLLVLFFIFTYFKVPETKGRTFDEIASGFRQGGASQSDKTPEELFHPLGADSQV
In the case of `COc1ccc(NC(=O)CCNc2cc(C)nc(NCc3cccc(C)c3)n2)cc1`, the inhibition was -0.09%.
Still for that read-out and setting: then `CCCCCC(C)C(C)c1cc(O)c2c(c1)OC(C)(C)C=C2c1cc[n+]([O-])cc1` (stereo not drawn), with 11%.
On the same count and under the same terms, then `CC(C#N)Cc1ccc(-c2cnc(N)c3cc(-c4ccnc(N)n4)ccc23)cc1` (stereo not drawn), with 5.38%.
For `COc1ccc2nccc([C@@H](O)CN3CCC(NCc4nc5ccccc5[nH]4)CC3)c2c1`, the inhibition was determined as 1.84%.
The same measure, in the same setting: then `O=C(/C=C/c1ccc(Cl)c(Cl)c1)NCCCCCN1CCCN(C(=O)Nc2cccc(F)c2)CC1`, with 0.1%.
Take `O=C(NC1CC1)c1ccc2cc(C(=O)N3Cc4ccccc4C(c4ccccc4)C3)ccc2c1` (stereo not drawn): the inhibition worked out at 2.37%.
Still for that read-out and setting: then `CC(NC(=O)c1ccc(O)c(-c2ccc(Cl)c(Cl)c2)c1)C(=O)NCCN1CCCC1` (stereo not drawn), with 7.43%; and `CCOC(=O)c1ccc(OCc2ccc(-c3ccccc3)cc2)cc1`, with -0.38%; and `Cc1ccc(Nc2ccnc3cc(-c4nccs4)ccc23)cc1C(O)c1ccccc1` (stereo not drawn), with 3.59%.
For the compound `COc1ccc(Cl)cc1NC(=O)C(C)N1CCN(S(=O)(=O)c2ccccc2F)CC1` (stereo not drawn), the inhibition worked out at 4.36%.
Regarding `c1ccc2[nH]c(-c3ccc(-c4ccc(CN5CCN(c6ccncc6)CC5)cc4)cc3)nc2c1`, the inhibition worked out at 21.3%.
Consider `Cc1ccc(NC(=O)c2nc(N3CCN(c4ccncc4)CC3)ccc2Cl)cc1F`, for which the inhibition is 13.1%.
For the compound `O=C(Nc1cccc(C(F)(F)F)c1)c1cccc(S(=O)(=O)NCC2CCCN2CC2CCCCC2)c1` (stereo not drawn), the inhibition is 5.37%.
As to `COCCN1CCC(N(CC2(O)CCN(c3ccc(C(F)(F)F)cc3)CC2)C(=O)Cn2c(SCc3cccc(F)c3F)cc(=O)c3ccccc32)CC1`, the inhibition was -0.38%.
Still for that read-out and setting: then `Oc1ccc(CCNCCCCCNCCCc2ccc(Cl)cc2)cc1O`, with 2.04%; and `O=c1cnc2ccc(F)cc2n1CCN1CCC(NCc2cc(-c3ccccc3)cs2)CC1`, with 28.4%; and `COc1ccc(-c2nnc(Sc3ccc(C#N)c([N+](=O)[O-])c3)n2CC(C)C)cc1`, with 0.96%.
Still for that read-out and setting: the figure for `COC(=O)c1cccc(NC(=O)NC2CCN(c3ccnc(NCc4ccc(F)cc4)n3)CC2)c1` is -2.83%.
Same read-out and setting: the figure for `CN1CCCN(Cc2cccc(-c3cccc(NC(=O)c4cccc(C#N)c4)c3)c2)CC1` is 12.8%; for `CN(C)CCCc1cc2c(cc1Cl)CCN2C(=O)Nc1ccc(-c2ccncc2)c2ccccc12` it is -2.58%.
For `O=C(Nc1cccc(-c2ccc(-c3nc4ccccc4[nH]3)cc2)c1)c1cnn2cccnc12`, the inhibition is -0.77%.
Still for that read-out and setting: then `Cc1cccc(CNc2nc(C)cc(N[C@@H](Cc3ccccc3)C(=O)NCc3cccc(F)c3)n2)c1`, with 6.42%; and `CC(C)N1CCN(CCCNc2c3ccccc3nc3ccccc23)CC1`, with 40.1%.
On the same count and under the same terms, then `COc1ccc2nccc(NC(=O)C3CCC(NCc4ccc5c(c4)NC(=O)CS5)CC3)c2c1` (stereo not drawn), with 4.42%; and `COc1ccc(CNCc2ccccc2)cc1-c1ccc(S(=O)(=O)NCCN2CCCC2)cc1`, with 2.89%; and `CNCc1ccc2nc(-c3coc(Cc4cc(Cl)ccc4OCC(C)C)n3)[nH]c2c1`, with 6.56%.
On to `COCCn1c(-c2nc(-c3ccc(F)cc3)cnc2N)nc2ccccc21`, for which the inhibition worked out at 0.54%.
For the compound `COc1cc(Cc2cnc(N)nc2N)cc(OCC(C)(C)C(=O)O)c1OC`, the inhibition was -1.6%.
Turning to `Fc1ccc2[nH]c(-c3cccc(-c4ccc(CN5CCN(CCN6CCOCC6)CC5)cc4)c3)nc2c1`, the inhibition stood at 1.26%.
On to `CCN(CCCN1CCCCC1)c1cc(C)nc(Nc2ccc(OC)cc2)n1`, for which the inhibition was -2.3%.
The same measure, in the same setting: the figure for `c1cc2[nH]c(CCCc3nc4cc(C5=N[C@H]6CCCC[C@H]6N5)ccc4[nH]3)nc2cc1C1=N[C@@H]2CCCC[C@@H]2N1` is 0.97%.
For `CC1CN(c2cnn(Cc3cccc(NC(=O)Nc4cccc(C(F)(F)F)c4)c3)c(=O)c2Cl)CC(C)N1` (stereo not drawn), the inhibition worked out at 10.7%.
Regarding `N#Cc1ccc(N[C@@H](CC2CCCCC2)C(=O)Nc2ccc(-c3ccccc3)cc2)c2ccccc12`, the inhibition was 2.38%.
For the compound `CCC[C@@H](/C=N/N(C)C(=O)OC(C)(C)C)NC(=O)[C@H](CC(C)C)NC(=O)c1cc2cccc(OC)c2o1`, the inhibition came out at 3.02%.
For the compound `COc1cc(NC(=O)c2cccs2)c(C(=O)NCc2ccc(C)cc2)cc1OC`, the inhibition is 5.62%.
In the case of `O=c1cc(NCCCNC2CCOc3c(Cl)cccc32)[nH]c2ccccc12` (stereo not drawn), the inhibition was 0.96%.
Same read-out and setting: then `NC(=O)c1cccc(-n2ccc3cc(CNC4Cc5ccccc5C4)ccc32)c1`, with 21.9%.
As to `CCC(=O)Oc1ccc(NC(=O)c2cccc(OC)c2)cc1`, the inhibition is 1.64%.
The same measure, in the same setting: then `CN(C)c1ccc(-c2csc(C(=O)NCC3CCN(CC4CCCCC4)C3)c2)cc1` (stereo not drawn), with 2.79%.

In another assay the target is Hexose transporter 1 (Plasmodium falciparum) (UniProt O97467). The assay can be described thus: ST_JUDE_LEISH: Cytotoxicity at 2uM final concentration against transgenic Leishmania Mexicana promastigotes LmPfHT that are glucose transport deficient and complemented with the Plasmodium falciparum hexose transporter. Activity is measured by DNA content using SYBR green in vitro. It counts as functional.
For the compound `COc1ccc(NC(=O)CCNc2cc(C)nc(NCc3cccc(C)c3)n2)cc1`, the inhibition amounted to 0.43%.
On the same count and under the same terms, the figure for `CCCCCC(C)C(C)c1cc(O)c2c(c1)OC(C)(C)C=C2c1cc[n+]([O-])cc1` (stereo not drawn) is 10.4%; for `CC(C#N)Cc1ccc(-c2cnc(N)c3cc(-c4ccnc(N)n4)ccc23)cc1` (stereo not drawn) it is 3.48%.
Take `COc1ccc2nccc([C@@H](O)CN3CCC(NCc4nc5ccccc5[nH]4)CC3)c2c1`: the inhibition was -0.18%.
Still for that read-out and setting: the figure for `O=C(/C=C/c1ccc(Cl)c(Cl)c1)NCCCCCN1CCCN(C(=O)Nc2cccc(F)c2)CC1` is 0.29%.
Same read-out and setting: then `O=C(NC1CC1)c1ccc2cc(C(=O)N3Cc4ccccc4C(c4ccccc4)C3)ccc2c1` (stereo not drawn), with -0.61%; and `CC(NC(=O)c1ccc(O)c(-c2ccc(Cl)c(Cl)c2)c1)C(=O)NCCN1CCCC1` (stereo not drawn), with 6.16%; and `CCOC(=O)c1ccc(OCc2ccc(-c3ccccc3)cc2)cc1`, with -0.13%.
The same measure, in the same setting: the figure for `Cc1ccc(Nc2ccnc3cc(-c4nccs4)ccc23)cc1C(O)c1ccccc1` (stereo not drawn) is 2.96%; for `COc1ccc(Cl)cc1NC(=O)C(C)N1CCN(S(=O)(=O)c2ccccc2F)CC1` (stereo not drawn) it is 3.53%; for `c1ccc2[nH]c(-c3ccc(-c4ccc(CN5CCN(c6ccncc6)CC5)cc4)cc3)nc2c1` it is 15.4%.
As for `Cc1ccc(NC(=O)c2nc(N3CCN(c4ccncc4)CC3)ccc2Cl)cc1F`, the inhibition came to 7.01%.
Same read-out and setting: then `O=C(Nc1cccc(C(F)(F)F)c1)c1cccc(S(=O)(=O)NCC2CCCN2CC2CCCCC2)c1` (stereo not drawn), with 3.21%.
With `COCCN1CCC(N(CC2(O)CCN(c3ccc(C(F)(F)F)cc3)CC2)C(=O)Cn2c(SCc3cccc(F)c3F)cc(=O)c3ccccc32)CC1`, the inhibition worked out at 0.65%.
On the same count and under the same terms, then `Oc1ccc(CCNCCCCCNCCCc2ccc(Cl)cc2)cc1O`, with -0.25%; and `O=c1cnc2ccc(F)cc2n1CCN1CCC(NCc2cc(-c3ccccc3)cs2)CC1`, with 32.4%; and `COc1ccc(-c2nnc(Sc3ccc(C#N)c([N+](=O)[O-])c3)n2CC(C)C)cc1`, with 3.46%.
On the same count and under the same terms, then `COC(=O)c1cccc(NC(=O)NC2CCN(c3ccnc(NCc4ccc(F)cc4)n3)CC2)c1`, with -2.8%; and `CN1CCCN(Cc2cccc(-c3cccc(NC(=O)c4cccc(C#N)c4)c3)c2)CC1`, with 11.4%.
On the same count and under the same terms, the figure for `CN(C)CCCc1cc2c(cc1Cl)CCN2C(=O)Nc1ccc(-c2ccncc2)c2ccccc12` is -1.62%; for `O=C(Nc1cccc(-c2ccc(-c3nc4ccccc4[nH]3)cc2)c1)c1cnn2cccnc12` it is -0.45%; for `Cc1cccc(CNc2nc(C)cc(N[C@@H](Cc3ccccc3)C(=O)NCc3cccc(F)c3)n2)c1` it is 6.57%.
Take `CC(C)N1CCN(CCCNc2c3ccccc3nc3ccccc23)CC1`: the inhibition was 58%.
In the case of `COc1ccc2nccc(NC(=O)C3CCC(NCc4ccc5c(c4)NC(=O)CS5)CC3)c2c1` (stereo not drawn), the inhibition was 2.96%.
Same read-out and setting: then `COc1ccc(CNCc2ccccc2)cc1-c1ccc(S(=O)(=O)NCCN2CCCC2)cc1`, with 1.76%.
Turning to `CNCc1ccc2nc(-c3coc(Cc4cc(Cl)ccc4OCC(C)C)n3)[nH]c2c1`, the inhibition worked out at 4.9%.
Same read-out and setting: the figure for `COCCn1c(-c2nc(-c3ccc(F)cc3)cnc2N)nc2ccccc21` is -2.08%; for `COc1cc(Cc2cnc(N)nc2N)cc(OCC(C)(C)C(=O)O)c1OC` it is -1.08%; for `Fc1ccc2[nH]c(-c3cccc(-c4ccc(CN5CCN(CCN6CCOCC6)CC5)cc4)c3)nc2c1` it is 1.68%.
On to `CCN(CCCN1CCCCC1)c1cc(C)nc(Nc2ccc(OC)cc2)n1`, for which the inhibition is -1.06%.
Consider `c1cc2[nH]c(CCCc3nc4cc(C5=N[C@H]6CCCC[C@H]6N5)ccc4[nH]3)nc2cc1C1=N[C@@H]2CCCC[C@@H]2N1`, for which the inhibition was determined as 1.75%.
Turning to `CC1CN(c2cnn(Cc3cccc(NC(=O)Nc4cccc(C(F)(F)F)c4)c3)c(=O)c2Cl)CC(C)N1` (stereo not drawn), the inhibition worked out at 8.17%.
The same measure, in the same setting: then `N#Cc1ccc(N[C@@H](CC2CCCCC2)C(=O)Nc2ccc(-c3ccccc3)cc2)c2ccccc12`, with 3.08%; and `CCC[C@@H](/C=N/N(C)C(=O)OC(C)(C)C)NC(=O)[C@H](CC(C)C)NC(=O)c1cc2cccc(OC)c2o1`, with 3.92%; and `COc1cc(NC(=O)c2cccs2)c(C(=O)NCc2ccc(C)cc2)cc1OC`, with 4.22%.
Take `O=c1cc(NCCCNC2CCOc3c(Cl)cccc32)[nH]c2ccccc12` (stereo not drawn): the inhibition worked out at 1.67%.
For the compound `NC(=O)c1cccc(-n2ccc3cc(CNC4Cc5ccccc5C4)ccc32)c1`, the inhibition turned out to be 26.2%.
Still for that read-out and setting: then `CCC(=O)Oc1ccc(NC(=O)c2cccc(OC)c2)cc1`, with 1.17%; and `CN(C)c1ccc(-c2csc(C(=O)NCC3CCN(CC4CCCCC4)C3)c2)cc1` (stereo not drawn), with 0.77%.
